Here are results for 14 compounds from PubChem BioAssay (NCI).

Each structure is given as a SMILES string. About 83,000 compounds went through this panel and 20% of them were active in at least one assay; those are over-represented in the sample as a whole.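 Negative percent growth values reflect cell death: -40 means 40% of the cells present at the start died, and -100 means all died.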 Values without a mark were called inactive. Activity calls are given as the source filed them. Rule for the calls: active = growth percent below 10; inactive = the rest.

Among the test systems are NCI-H23 lung; NCI-H226 lung; HOP-62 NSCLC; NCI-H460 lung; HOP-92 NSCLC; NCI-H522 lung; A549/ATCC NSCLC; 786-0 renal; COLO 205 colon.
Common to all, as to assay: NCI-60 one-dose screen, 48 h (100 = growth as untreated, 0 = no growth, -100 = all killed)
Conditions in all cases: 10 µM

For `O=C(/C=C/c1cccc(B(O)O)c1)c1cccc(B(O)O)c1`, the growth with NCI-H23 lung is -0.41% (active); with NCI-H226 lung it was -59.2% (active); with HOP-62 NSCLC, -34.7% (active); with NCI-H460 lung, 23.3%; with HOP-92 NSCLC, 69.6%; with NCI-H522 lung it was -9.1% (active). Also, the growth in the assay with A549/ATCC NSCLC was 34.2%; in the assay with 786-0 renal it was -88.6% (active); in the assay on COLO 205 colon, -90.8% (active).
For the compound `O=C(CC(CC(=O)c1ccccc1)c1ccccc1O)c1ccccc1`, the growth in the assay on NCI-H23 lung is 92.8%; with NCI-H226 lung, 87.8%; with HOP-62 NSCLC, 85.8%; in the assay with NCI-H460 lung it was 93%; with HOP-92 NSCLC it was 88.9%; in the assay with NCI-H522 lung, 89.3%. Also, the results for the growth in the assay on A549/ATCC NSCLC, in the assay with 786-0 renal and with COLO 205 colon were 93%, 96.5% and 106%, respectively.
Turning to `CC[C@H]1OC(=O)[C@H](C)[C@@H](O[C@H]2C[C@@](C)(OC)[C@@H](O)[C@H](C)O2)[C@H](C)[C@@H](O[C@@H]2O[C@H](C)C[C@H](N(C)C)[C@H]2O)[C@](C)(OC)C/C(C)=C2/O[C@@]1(C)C=C2C`, the growth is 83.9% in the assay with NCI-H23 lung; 84.6% with NCI-H226 lung; 77.9% in the assay on HOP-62 NSCLC; -49.6% (active) in the assay on NCI-H460 lung; 36.3% with HOP-92 NSCLC; 44.4% with NCI-H522 lung. Further, the results for the growth with A549/ATCC NSCLC, with 786-0 renal and in the assay on COLO 205 colon were 61.9%, 72% and -47.3% (active), respectively.
For the compound `O=C(CCn1cnc2c(cc(-c3ccccc3)n2-c2ccccc2)c1=O)Nc1ccc(F)cc1`, the growth with NCI-H23 lung was 76.1%; in the assay with NCI-H226 lung it was 106%; with HOP-62 NSCLC it was 13%; in the assay with NCI-H460 lung it was 80.4%; in the assay with HOP-92 NSCLC, 34.2%; in the assay on NCI-H522 lung, 55%. In addition, the growth is 70.9% in the assay on A549/ATCC NSCLC, 62.7% with 786-0 renal and 103% in the assay with COLO 205 colon.
As for `COc1cc(/C=C/c2cc(/C=C/c3ccc(O)c(OC)c3)n(C(=O)Nc3ccccc3Cl)n2)ccc1O`, the growth in the assay with NCI-H23 lung was -25.8% (active); with NCI-H226 lung it was -3.72% (active); in the assay with HOP-62 NSCLC, 8.39% (active); in the assay with NCI-H460 lung, 7.39% (active); in the assay with HOP-92 NSCLC, -14.4% (active); in the assay with NCI-H522 lung, -18.7% (active). Moreover, the results for the growth in the assay on A549/ATCC NSCLC, in the assay with 786-0 renal and in the assay with COLO 205 colon were 8.75% (active), -14.8% (active) and -73.5% (active), respectively.
Regarding `O=C1c2ccccc2C(=O)c2c1ccc1c(=O)n(-c3ccccc3C(F)(F)F)nnc21`, the growth in the assay with NCI-H23 lung was 3.9% (active); in the assay with NCI-H226 lung, 35.9%; in the assay on HOP-62 NSCLC it was 23.8%; in the assay with NCI-H460 lung, 5.82% (active); in the assay on HOP-92 NSCLC, 37.1%; with NCI-H522 lung, 16.7%. Besides, the growth in the assay on A549/ATCC NSCLC is 13.1%; in the assay with 786-0 renal, 60.5%; in the assay on COLO 205 colon it was 8.51% (active).
Take `CN(C)CCCOc1ccccc1NC1=C(Cl)C(=O)C(Nc2ccccc2OCCCN(C)C)=C(Cl)C1=O`: the growth is -48.5% (active) with NCI-H23 lung; -81% (active) in the assay with NCI-H226 lung; -96.9% (active) in the assay with HOP-62 NSCLC; -20.6% (active) with NCI-H460 lung; -57.1% (active) in the assay with HOP-92 NSCLC; -67.2% (active) in the assay on NCI-H522 lung. The growth is -55.6% (active) with A549/ATCC NSCLC, -95.4% (active) in the assay with 786-0 renal and -64.9% (active) with COLO 205 colon.
With `COc1ccccc1N1CCCSC1=Nc1ccccc1`, the growth was 104% in the assay with NCI-H23 lung; 107% in the assay with NCI-H226 lung; -5.39% (active) in the assay on HOP-62 NSCLC; 99.7% in the assay on NCI-H460 lung; 68.4% in the assay on HOP-92 NSCLC; 71.9% with NCI-H522 lung. Moreover, the growth with A549/ATCC NSCLC was 99.2%; with COLO 205 colon, 104%.
For the compound `OCC1OC(n2ccc3c(NO)ncnc32)C(O)C1O` (stereo not given), the growth is -56.3% (active) in the assay with NCI-H23 lung; -10.3% (active) in the assay on NCI-H226 lung; -21.6% (active) in the assay with HOP-62 NSCLC; -27.7% (active) in the assay on NCI-H460 lung; -16.3% (active) in the assay on HOP-92 NSCLC; -30.1% (active) in the assay with NCI-H522 lung. The growth is -10.9% (active) in the assay on A549/ATCC NSCLC, -7.13% (active) in the assay on 786-0 renal and -91.1% (active) in the assay on COLO 205 colon.
With `CC(=O)Nc1ccc2c(c1)C(=O)c1cccc(C(=O)O)c1-2`, the growth in the assay with NCI-H23 lung is 104%; in the assay on NCI-H226 lung it was 95.5%; in the assay with HOP-62 NSCLC, 98.9%; in the assay with NCI-H460 lung, 98.1%; in the assay with HOP-92 NSCLC, 96.6%; in the assay with NCI-H522 lung it was 108%. In addition, the results for the growth in the assay on A549/ATCC NSCLC, in the assay on 786-0 renal and with COLO 205 colon were 97.6%, 105% and 114%, respectively.
As for `CN1CCN(CCC(=O)Nc2cccc(-n3cc(-c4ccncc4)c(-c4ccc(Cl)c(O)c4)n3)c2)CC1`, the growth with NCI-H23 lung was 46.4%; in the assay on NCI-H226 lung it was 66.6%; in the assay on HOP-62 NSCLC, 53.7%; in the assay on NCI-H460 lung, 13.4%; in the assay with HOP-92 NSCLC, 27.9%; in the assay with NCI-H522 lung it was 16.9%. Moreover, the figures for the growth in the assay on A549/ATCC NSCLC, with 786-0 renal and in the assay on COLO 205 colon were 30.2%, 32.2% and 12.8%, respectively.
`COc1cc(-c2nc3ccccc3o2)cc(CN2CCCCC2)c1O`: the growth is 22.1% in the assay on NCI-H23 lung; 78.8% in the assay with NCI-H226 lung; 49.7% with HOP-62 NSCLC; 31.7% in the assay on NCI-H460 lung; 103% in the assay on HOP-92 NSCLC; 65.9% with NCI-H522 lung. The figures for the growth with A549/ATCC NSCLC, in the assay on 786-0 renal and with COLO 205 colon were 34%, 94.7% and 113%, respectively.
For the compound `CN(C)CCN(Cc1ccccc1)c1ccc2ccccc2n1`, the growth in the assay on NCI-H23 lung is 97.6%; in the assay with NCI-H226 lung, 111%; with HOP-62 NSCLC, 88.4%; in the assay on NCI-H460 lung, 96.9%; in the assay on HOP-92 NSCLC, 75.6%; with NCI-H522 lung, 96.7%. Moreover, the values for the growth in the assay on A549/ATCC NSCLC, with 786-0 renal and with COLO 205 colon were 95.6%, 93.9% and 89.5%, respectively.
As to `Cc1cccc(N=Cc2ccccc2O)c1C`, the growth in the assay with NCI-H23 lung is 94.8%; in the assay on NCI-H226 lung it was 104%; in the assay on HOP-62 NSCLC, 103%; with NCI-H460 lung it was 114%; in the assay with HOP-92 NSCLC it was 97.3%; with NCI-H522 lung, 114%. Moreover, the growth is 88.2% with A549/ATCC NSCLC, 94.5% with 786-0 renal and 106% in the assay on COLO 205 colon.
